Bioassay records as filed in PubChem BioAssay.
MCF10A rereplic – DNA re-replication induction in MCF 10a cells; 2.9% of 350,000 active; MCF 10A DNA re-replication, Hoechst nuclear intensity, 48 h; Potency, µM (doses to about 46.1 µM), for inactives: at the highest dose activity, positive = re-replication, actives largely listed as activators; further: potency means the concentration at half of the fitted maximal effect; % of control where 0% means no effect; nearly all actives have a fitted effect of over 50% in size
TDP1 cell CPT – DT40-hTDP1 cell growth loss with CPT | chicken DT40 Tdp1-/-;hTDP1 cells + 20 nM CPT, ATP luminescence, 48 h | Potency, µM (series often up to 46.2 µM), without a hit: at the top dose activity change, negative = growth inhibition, most hits filed as inhibitors | 12% of 420,000 active | AID 686979; further: potency means the concentration at half of the fitted maximal effect; on the % scale 0 is the no-effect control and ±100 the full control effect; nearly all actives have a fitted effect of over 55% in size
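Chicken DT40 Tdp1-/- cells stably complemented with human TDP1 were seeded at 400 cells/well in medium containing 20 nM camptothecin, exposed to pin-transferred compounds, and grown at 37 °C for at least 48 hr. Viability was read as ATP luminescence.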
IL-1B inflam inh – inhibitors of inflammasome signaling (IL-1 beta secretion). THP-1 LPS/ATP IL-1B secretion, AlphaLISA, 16 h; stronger effect = lower value. activity change, % at 57.5 µM. 4.7% of 360,000 active. AID 743279; in the data active means activity change below about -50%; inconclusive means mostly about -30% to -49%; further: on the % scale 0 is the no-effect control and ±100 the full control effect
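Secreted IL-1B measured by AlphaLISA bead assay after 16 h compound exposure of THP-1 cells; compounds (final up to 57.5 uM) added 1 h before LPS (250 ng/mL) and ATP (1.25 mM) stimulation; lower signal means less secretion.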
SW480 rereplic – DNA re-replication induction in SW480 cells; SW480 DNA re-replication, Hoechst DNA content imaging, 48 h; Potency, µM (highest dose often 46.1 µM), for the others: at the highest dose re-replication activation, actives largely listed as activators; 1.8% of 340,000 active; further: potency means the concentration at half of the fitted maximal effect; % of control where 0% means no effect; nearly all actives have a fitted effect of over 55% in size
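Hoechst fluorescence of nuclei (405 nm excitation, 500-530 nm emission) measured by plate-scanning imager after 48 hr compound exposure at 37 C; re-replication scored as increased number of nuclei with elevated intensity.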
DT40 TDP1 no CPT – qHTS for Inhibitors of human tyrosyl-DNA phosphodiesterase 1 (TDP1): qHTS in cells in absence of CPT; DT40 Tdp1-/- hTDP1 cells, no CPT, ATP luminescence, 48 h; Potency, µM (series often up to 46.2 µM), without a hit: at the highest dose activity change, negative = growth inhibition, usual class: inhibitors; 15% of 420,000 active; AID 686978, 2013; further: potency means the concentration at half of the fitted maximal effect; on the % scale 0 is the no-effect control and ±100 the full control effect; nearly all actives have a fitted effect of over 55% in size
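Readout: luminescence from CellTiter-Glo after 30 min in the dark at RT. Cells: DT40 Tdp1-/- with stable hTDP1, 400/well. Exposure: compounds alone, ≥48 hr, 37 °C.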
Chronic BCR inh – blocks chronic active B-cell receptor signaling. AID 493014. Potency, µM (series often up to 46.1 µM), for inactives: at the highest dose activity change, negative = inhibition, usual class: inhibitors. 0.05% of 340,000 active. ABC-DLBCL IkBa-CBG/CBR reporter, luminescence ratio, 4 h; active means well fitted inhibition curve with a large enough effect in the signal ratio, with a control signal flat, not every such curve was filed as active; inconclusive means small, poorly fitted or top-dose-only effect, or effect the other way, or a change in a side signal; the % refers to the signal ratio;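 further: potency means the concentration at half of the fitted maximal effect; plate controls were basal doxycycline-induced cells for no effect and cells given 10 µM MG132 for full effect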
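TMD8 human ABC-DLBCL cells with doxycycline-inducible IκBα–green luciferase fusion and unfused red luciferase, in 0.5% FBS medium; compounds up to 46 uM, 4 h at 37C. Green/red luminescence ratio, filter-overlap corrected, fitted to concentration-response curves.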
Numbers without * were called inactive; ? = inconclusive; / = no result shown; ! = a repeat was not active; [ ] = dose if it differs, or a comment. A selection: hits, their analogues and other compounds. The true share with any hit is near 19%. Unless noted, the call rests on the fitted dose curve; in most records, active means well fitted curve in the direction sought with a large enough effect; inconclusive means small, poorly fitted or top-dose-only effect, or another doubt; inactive means no such curve, though single readings can be large; an effect the other way counts as inactive or inconclusive.

SMILES	MCF10A rereplic	TDP1 cell CPT	IL-1B inflam inh	SW480 rereplic	DT40 TDP1 no CPT	Chronic BCR inh
CN1CCc2c(sc(NC(=O)c3ccc(S(=O)(=O)N4CCCC4)cc3)c2C(N)=O)C1	14%	?	0	1%	16µM*	-10%
CC1CCCCC1=NNC(=O)c1ccccc1 (configuration not stated)	/	-2%	-12	/	-9%	/
COc1ccc(N2CC(C(=O)N3CCN(S(=O)(=O)c4ccc(F)c(F)c4)CC3)CC2=O)c(OC)c1 (configuration not stated)	-2%	-8%	5	-7%	1%	/
O=C(NCC1CCC2(CCN(Cc3cccc(-c4ccco4)c3)CC2)O1)c1ccccc1 (configuration not stated)	/	-12%[9.04 µM]	/	/	-23%	/
COC(=O)c1ccc(C(=O)Nc2cc(Cl)ccc2Cl)cc1NC(=O)c1ccc(N(C)C)cc1	1%	26µM*	-12	-5%	?	-1%
COc1cccc(-c2ncc3ccccc3c2COC(=O)c2ccc(F)cc2)c1	36%	?	-10	16%[9.22 µM]	21µM*	?
N#Cc1csc(CCNC(=O)c2ccccc2)n1	/	6%	-29	/	1%	/
CCOc1ccc(NS(=O)(=O)c2ccc(NC(=O)N3CCCC3)cc2)cc1	/	-30%	/	/	?	/
CCCc1nc2sc3c(c2c(=O)n1NC(=O)c1ccco1)CC(C)(C)OC3	17%	12%	-1	14%	-14%	4%
Cc1ccccc1NC(=S)N/N=C/C(C)c1ccccc1 (configuration not stated)	-2%	10µM*	56	-15%	13µM*	?
CCCCCC(=O)N1C[C@H](O)[C@@H](n2cc(COC(=O)c3ccccc3)nn2)C[C@@H]1c1ccc(Cl)cc1	/	?	-6	/	26µM*	/
COc1cccc(-c2cnc3c(NC(C)=O)cc(-c4cccc(C(=O)N(C)C)c4)cn23)c1	/	?	11	/	?	/
O=C(c1cc(C(F)(F)F)cc(C(F)(F)F)c1)N1CCC2(CCCN(c3ccncc3)C2)CC1	/	?	/	/	21µM*	/
CC(C)C[C@H]1CN(CCCC[C@@H]2CNC(=O)C(=O)N2Cc2ccccc2)C(=O)C(=O)N1CCc1ccc(O)cc1	/	2%	-9	/	1%	/
O=c1cc(-c2ccccc2)[nH]n1-c1ccc([N+](=O)[O-])cc1	15µM*	18µM*	-64*	23%	?	?
C=CCOc1ccc(/C=C2\SC(=S)N(NS(=O)(=O)c3ccccc3)C2=O)cc1	?	-3%	-6	-36%	4%	9%
CCn1c(SCC(=O)Nc2cc(OC)c(OC)c(OC)c2)nnc1-c1cccs1	2%	?	-3	-2%	21µM*	?
CCCCN(C)c1nc2c(S(=O)(=O)c3ccc(CC)cc3)nnn2c2ccc(Cl)cc12	/	12µM*	/	/	10µM*	/
O=C(Nc1ccc(F)cc1)C1CCCN1S(=O)(=O)c1ccc(Br)cc1 (configuration not stated)	13%	?	-8	0%	-23%	?
O=C(Cn1c(-c2cccs2)cc2ccccc21)NCCCN1CCN(c2ccccc2F)CC1	/	23µM*	/	/	16µM*	/
C/C(=N\NC(=O)c1cccc2ccccc12)c1ccccn1	?	1.2µM*	-107*	?	1.5µM*	?
O=C1NC(=O)C2(CCCC2c2ccccc2)N1 (configuration not stated)	-1%	-3%	-1	-1%	-11%	/
Cn1ncc(Br)c1NC(=O)c1cc(Cl)cc(Cl)c1	1%	-3%	-11	-3%	-24%	0%
COc1ccccc1N1C(C)=CC(=C(C#N)c2nc3ccccc3s2)C=C1C	?	8.2µM*	18	18µM*	13µM*	?
Cc1cccc(CN(C)C[C@H]2OCc3cnnn3CCCC(=O)N([C@@H](C)CO)C[C@@H]2C)c1	/	2%	7	/	-21%	/
SMILES	MCF10A rereplic	TDP1 cell CPT	IL-1B inflam inh	SW480 rereplic	DT40 TDP1 no CPT	Chronic BCR inh
CC(C)c1ccc(NC(=O)C2CCC(CNC(=O)[C@@H]3Cc4ccccc4CN3)CC2)cc1 (some centres not stated)	15µM*	?	44	?	?	-12%
O=C(NCc1cccc(C(F)(F)F)c1)N1CCN(C(=O)c2ccccc2)CC1	-4%	-14%	-9	-1%	0%	?
COc1cccc(O)c1CN1CCCC(C(=O)c2cccc(C(F)(F)F)c2)C1 (configuration not stated)	5%	16µM*	-22	14%	23µM*	-11%
CCCC(=O)N1CCC1(C)C(=O)NS(=O)(=O)c1ccccc1Cl (configuration not stated)	/	-13%	0	/	1%	/
COCC1CCN(C(=O)c2ccc3nc(Cc4cccc(Cl)c4)oc3c2)CC1	/	21µM*	-9	/	18µM*	/
COc1ccc(Br)c(Cn2c(C)c(C(=O)NCc3cccc([N+](=O)[O-])c3)sc2=O)c1	/	-20%	-18	/	-89%	/
Cc1ccc(NS(=O)(=O)c2ccc3c(c2)NC(=O)CO3)cc1Cl	-1%	18µM*	-12	5%	?	0%
COc1ccc2c(c1OC)C(=O)N1N=C(c3ccc(F)cc3)CC21 (configuration not stated)	0%	?	1	18%	16µM*	?
COC(=O)[C@H](CC(C)C)NC(=O)Cn1cnc2c(NCc3ccccc3)ncnc21	-38%	-16%	0	-1%	-5%	?
CNC(=O)C1CCCN(c2nnc(C)c3c(C)n(-c4ccccc4)nc23)C1 (configuration not stated)	/	-6%	/	/	-16%	/
COc1ccc(CNC(=O)C2CCN(S(=O)(=O)N3CCCCC3)CC2)cc1	11%	-4%	-1	-1%	3%	-6%
O=C(Nc1cccc2c1CCCC2)c1cc(C2CCCCN2C(=O)OCCF)on1 (configuration not stated)	/	9.2µM*	8	/	9.2µM*	/
Cc1cccc2c1N(CCCOc1ccccc1)C(=O)C2=O	16%	9.2µM*	-6	-2%[9.22 µM]	16µM*	12%
S=C(NCc1ccco1)N/N=C/c1ccc(Cl)cc1	1%	?	?	?	21µM*	?
C=CCN1CCc2nc(N)sc2CC1	-7%	-23%	-4	-10%	-2%	6%
CC(C)(C)OC(=O)N1CCCC(C(=O)Nc2ccc(C(=O)NCc3ccccc3)cc2)C1 (configuration not stated)	21%	?	-4	-51%	?	/
Cc1ccccc1S(=O)(=O)NNC(=O)C(=O)NNc1ccccn1	?	?	27	0%[9.22 µM]	23µM*	?
COc1ccc(NC(=O)Cn2c(=O)oc3cc(S(=O)(=O)NCc4ccccc4)ccc32)c(OC)c1	/	8.2µM*	/	/	6.5µM*	11%
Cc1ccsc1C(=O)N1CCCC(CO)(Cc2ccccc2F)C1 (configuration not stated)	-2%	-23%	9	-4%	?	-4%
CC(NCCCOc1cccc2ccccc12)c1ccccc1 (configuration not stated)	?	?	-74*	11%	18µM*	?
